# Most compounds without a hit are left out; they make up all but 3.4% or so of the library.
# MITF primary: blocks human microphthalmia-associated transcription factor | O75030 | AlphaScreen MITF homodimerization, bead proximity signal | inhibition, % at 2.6 µM | 650,000 compounds, 0.91% hits; in the data active means inhibition above about 50%;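 further: 0% = vehicle wells with protein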
# Target sequence (O75030 whole entry, looked up): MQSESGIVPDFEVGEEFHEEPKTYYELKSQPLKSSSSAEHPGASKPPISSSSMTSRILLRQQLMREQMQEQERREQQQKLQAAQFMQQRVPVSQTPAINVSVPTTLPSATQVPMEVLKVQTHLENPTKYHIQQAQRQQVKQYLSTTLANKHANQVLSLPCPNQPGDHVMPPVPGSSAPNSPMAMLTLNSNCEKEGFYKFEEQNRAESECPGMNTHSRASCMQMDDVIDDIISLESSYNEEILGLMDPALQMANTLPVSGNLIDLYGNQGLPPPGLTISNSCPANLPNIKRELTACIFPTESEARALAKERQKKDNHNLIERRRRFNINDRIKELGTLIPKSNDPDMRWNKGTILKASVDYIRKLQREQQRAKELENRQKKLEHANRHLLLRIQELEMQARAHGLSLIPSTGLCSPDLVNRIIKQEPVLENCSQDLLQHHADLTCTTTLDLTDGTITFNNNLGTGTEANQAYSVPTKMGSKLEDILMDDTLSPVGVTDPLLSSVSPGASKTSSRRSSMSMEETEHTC
# GPR151 activ: activates the human receptor GPR151; Q8TDV0; PathHunter beta-arrestin GPR151 cells, luminescence; activation, % at 11.2 µM; 650,000 compounds, 1% hits; in the data active means activation above about 4.9%;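 further: 0% = median of compound wells and 100% = cells with positive control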
# TEAD-YAP block: TEAD-YAP interaction inhibition. HEK-TIYL cells, TEAD-Gal4/YAP UAS-luciferase luminescence. inhibition, % at 9.12 µM. 640,000 compounds, 1.4% hits. AID 1259422; in the data active means inhibition above about 32%;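 further: 0% = median of test compound wells and 100% = reference inhibitor wells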
# FBW7 act: human FBW7 E3 ligase activation, primary screen. Q969H0. AlphaScreen FBW7–phospho-cyclin E peptide binding, activator screen. normalized activity (activation), % at 26.1 µM. 650,000 compounds, 0.13% hits. AID 1259310; in the data active means normalized activity above about 1.9%;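 further: purified mutant Fbw7 with reduced substrate affinity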
# * = called active by the depositor; ! = not active in a repeat.
SMILES,MITF primary,GPR151 activ,TEAD-YAP block,FBW7 act
COc1cccc(N=C/C(C(=O)C(F)(F)F)=C(\O)c2cccs2)c1,14,-1,82*,0
C=CCN=C1NN=C(c2ccc3c(c2)OCCO3)CS1,7,0,51*,0
CCN1CCN(CCCOc2cccc(C(C)C)c2)CC1,48,-1,7,0
Cc1cnc(Nc2ccc(C(F)(F)F)cc2)nc1Nc1ccc(N2CCOCC2)cc1,15,2,49*,0
Cc1ccc(CNS(=O)(=O)c2ccc(F)c(C(=O)Nc3c(C)cc(C)cc3C)c2)cc1,4,-1,3,0
CCOC(=O)c1[nH]c(C)c(CNc2cc(OC)ccc2OC)c1C,12,0,50*,0
COc1ccc(OC)c(C2CC(=O)c3c([nH]c(C(=O)OCC4CCCO4)c3C)C2)c1 (stereo not given),10,2,1,0
CN(C)c1ccc(N=Cc2sc3ccccc3c2O)cc1,15,-1,76*,0
O=C(/C=C/c1ccco1)NC(=S)NCc1cccnc1,28,0,47*,1
OCCNc1nc(Nc2ccccn2)nc2c1ncn2-c1ccccc1,8,0,34*,0
CC(C)(C)c1ccc(Oc2c(C(F)(F)F)oc3cc(O)ccc3c2=O)cc1,-1,1,88*,0
CCOc1ccccc1N1C(=O)NC2CC1(C)Oc1ccc(Br)cc12 (stereo not given),-21,0,-2,3.3*
CCc1ccc(N(CC(=O)N2CCC(C(N)=O)CC2)S(C)(=O)=O)cc1,7,0,4,0
O=C(NCc1cccnc1)C1CCN(c2ccc(NC3CCN(Cc4ccccc4)CC3)nn2)CC1,-9,0,12,0
CCN(CC)C(=O)C1CCCN(c2nc(C)cc(NCc3cccc(C(F)(F)F)c3)n2)C1 (stereo not given),3,-2,35*,0
CCC/C=N/NC(=O)c1ccc(O)cc1,10,-1,-18,0
O=C(CCN1CCN(c2ccccc2)CC1)N/N=C/c1ccc(O)c(O)c1O,70*,1,4,-1
Cc1nc(N(C)c2ccc(C(C)C)cc2)c2c(C)c(C(=O)Nc3ccc4c(c3)OCO4)sc2n1,-5,0,-3,-1
CCOc1cc(CNCCO)ccc1OCc1ccccc1,-15,-1,-13,0
O=C(N/N=C/c1ccccn1)c1cccc2ccccc12,4,-1,-29,0
Cc1cc2c(cc1C)NC(CC(=O)Nc1ccc(F)cc1)C(=O)N2 (stereo not given),-11,1,-10,0
COC(=O)c1cccc(NC(=O)c2ccc[n+](C)c2)c1,-3,0,-3,0
CC(C)C(=O)Nc1cccc(C(=O)Nc2nnc(CCc3ccccc3)s2)c1,7,1,47*,0
COc1ccc(C(=O)NC(c2ccc(Cl)cc2)c2cc(Cl)c3cccnc3c2O)cc1 (stereo not given),0,-1,9,0
COc1ccc(-c2noc(N(C)CC(=O)N3CCN(c4cccc(Cl)c4)CC3)n2)cc1,0,-1,-4,0
SMILES,MITF primary,GPR151 activ,TEAD-YAP block,FBW7 act
CCOC(=O)c1cnc2c(OC)cccc2c1Nc1ccc(OC)cc1OC,-12,1,53*,0
O=C(NCCCO)c1ccc(/C=N/O)nc1,19,0,3,0
O=C1CCCN1CCCNc1nc(NC2CCN(Cc3ccccc3)CC2)nc2c1ncn2-c1ccsc1,-5,0,36*,0
CCSCCOC(=O)C1=C(C)NC2=C(C(=O)C(C(=O)OC)C(C)C2)C1c1c(F)cccc1Cl (stereo not given),0,1,-15,1.9*
CCOc1ccc(-n2c(CNC(=O)c3ccco3)nnc2SCC(=O)N2N=C(c3cccs3)CC2c2ccc(C)cc2)cc1 (stereo not given),-5,2,2,0
CCCOc1ccc(C2=[N+]([O-])C3(CCCCC3=O)N(O)C2(C)C)cc1 (stereo not given),-2,1,55*,0
COc1cc(/C=C2/N=C(c3ccc(Cl)cc3)OC2=O)cc(OC)c1OC,-2,0,-3,0
CCOC(=O)c1ccc(Nc2cc(C)nc(-c3ccccc3)n2)cc1,7,3,40*,0
O=c1[nH]c2ccccc2cc1-c1noc(-c2ccco2)n1,5,1,-12,0
CC(=O)Nc1ccc(N2C(=O)c3cccc4cc(Br)cc(c34)C2=O)cc1,4,1,-2,0
CCOC(=O)C1=C(N)n2c(s/c(=C/c3cccs3)c2=O)=C(C(=O)OCC)C1c1cccs1 (stereo not given),1,0,41*,0
COC(=O)N1CCN(Cc2ccc3c(c2)OCO3)CC1,2,-1,-8,1
CC(=O)n1c2c(c3ccccc31)OC(N)=C(C#N)C2c1ccc(F)cc1 (stereo not given),-4,1,6,0
CCOc1ccc(NC(=S)NC(NC(C)=O)C(Cl)(Cl)Cl)cc1 (stereo not given),27,-1,8,0
CC(=O)c1ccc(Nc2nccc(-c3cccc(NS(C)(=O)=O)c3)n2)cc1,7,-1,82*,1
O=C(Nc1cnc2cnc(-c3ccc(N4CCOCC4)cc3)cn12)C1CCOC1 (stereo not given),6,-1,-18,2.4*
COC(=O)c1ccc2nc(-c3ccc(S(C)(=O)=O)cc3)cn2c1,2,-2,-30,0
O=C(CCCSc1ccccc1)Nc1nc(-c2ccncc2)cs1,12,0,-10,0
COc1cccc(CC2(CO)CCCN(Cc3c(C)nc4sccn34)C2)c1 (stereo not given),22,0,41*,0
COc1ccc(-n2ncc3c(N4CCCCC4)ncnc32)cc1,12,-8,91*,0
CCCc1cc(N2CCN(c3ccc(C(C)=O)cc3)CC2)n2cnnc2n1,5,-1,42*,0
CCCn1nnnc1SCC(=O)NNC(=O)c1ccco1,-7,0,1,0
Cc1cc(C)n(-c2cc(N/N=C/c3ccccc3O)ncn2)n1,10,0,59*,-1
CNS(=O)(=O)c1cccc(C(=O)OCC(=O)c2cc(C)n(CC3CCCO3)c2C)c1 (stereo not given),-10,0,57*,0
COCCCNC(=O)/C(C#N)=C/c1cc(C)n(-c2ccccc2)c1C,10,1,40*,0
SMILES,MITF primary,GPR151 activ,TEAD-YAP block,FBW7 act
c1ccc2c(c1)CC1COCOC21 (stereo not given),6,0,0,0
Cc1cnc(Nc2ccc(N3CCOCC3)cc2)nc1Nc1ccc(N2CCOCC2)cc1,9,5,42*,0
CCOc1ccc(NC(=O)CSc2nc3ccsc3c(=O)n2-c2ccc(Cl)c(C)c2)cc1,-10,2,-2,0
Cc1ncc2c(c1CNC(=O)c1ccsc1)CCN(C(=O)C(C)N1CCOCC1)C2 (stereo not given),8,2,-10,0
O=C(c1ccc(S(=O)(=O)c2ccc(Br)cc2)c([N+](=O)[O-])c1)N1CCCCC1,9,-1,37*,0
Ic1ccc(Nc2nc3nonc3nc2N2CCOCC2)cc1,-5,0,5,0
Cc1cc(NC(=O)CSc2nc3ccccc3c(=O)n2NC(=O)c2ccccc2)n[nH]1,-3,-4,47*,0
